Laboratory results taken from PubChem BioAssay AID624341 (National Center for Advancing Translational Sciences (NCATS), 2012).
Active and inactive are the calls of the source.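 The calls were made as follows: active = potency half-inhibition concentration of 75 µM or lower; inconclusive = potency above 75 µM but under 100 µM; inactive = potency of 100 µM or higher.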

target: Ubiquitin carboxyl-terminal hydrolase 7 (Homo sapiens) (UniProt Q93009); assay: Inhibitors of USP1/UAF1: Hit Validation in USP7 Diubiquiting Gel Assay; settings: USP7 K63 diubiquitin cleavage, SDS-PAGE gel densitometry
Sequence (Q93009 whole entry, looked up): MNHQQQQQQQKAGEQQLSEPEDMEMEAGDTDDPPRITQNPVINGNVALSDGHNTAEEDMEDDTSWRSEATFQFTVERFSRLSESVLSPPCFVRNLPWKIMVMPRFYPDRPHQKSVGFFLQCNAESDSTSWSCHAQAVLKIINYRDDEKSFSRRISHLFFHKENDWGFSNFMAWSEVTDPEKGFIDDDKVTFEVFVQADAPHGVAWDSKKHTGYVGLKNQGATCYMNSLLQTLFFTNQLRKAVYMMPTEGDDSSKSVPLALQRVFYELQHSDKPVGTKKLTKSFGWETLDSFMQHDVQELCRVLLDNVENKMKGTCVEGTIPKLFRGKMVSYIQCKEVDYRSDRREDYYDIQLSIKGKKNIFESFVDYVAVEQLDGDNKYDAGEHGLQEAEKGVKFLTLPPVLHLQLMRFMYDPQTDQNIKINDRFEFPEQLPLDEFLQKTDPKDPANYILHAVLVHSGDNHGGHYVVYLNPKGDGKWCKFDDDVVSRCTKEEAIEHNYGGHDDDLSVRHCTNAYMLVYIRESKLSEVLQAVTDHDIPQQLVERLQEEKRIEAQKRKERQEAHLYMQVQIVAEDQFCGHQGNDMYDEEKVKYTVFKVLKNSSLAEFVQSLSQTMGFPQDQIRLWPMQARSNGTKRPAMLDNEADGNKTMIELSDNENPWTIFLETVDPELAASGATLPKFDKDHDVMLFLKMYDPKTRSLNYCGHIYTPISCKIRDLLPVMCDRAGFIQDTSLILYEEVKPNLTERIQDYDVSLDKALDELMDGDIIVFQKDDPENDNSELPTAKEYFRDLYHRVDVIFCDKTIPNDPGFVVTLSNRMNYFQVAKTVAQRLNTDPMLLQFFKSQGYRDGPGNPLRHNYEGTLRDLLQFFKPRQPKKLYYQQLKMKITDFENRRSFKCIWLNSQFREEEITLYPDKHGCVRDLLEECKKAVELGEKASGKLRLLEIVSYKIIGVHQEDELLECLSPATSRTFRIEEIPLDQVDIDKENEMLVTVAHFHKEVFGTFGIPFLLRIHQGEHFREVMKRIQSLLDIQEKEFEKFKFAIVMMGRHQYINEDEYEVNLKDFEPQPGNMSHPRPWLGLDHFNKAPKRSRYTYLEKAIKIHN
Source text: Deubiquitinating enzymes (DUBs) are a class of enzymes that can cleave isopeptide bond formed between the C-terminal carboxylate of ubiquitin and a lysine side-chain amino group on the target protein. Among them, ubiquitin specific proteases (USPs) constitute the largest DUB family. Human USPs are emerging as promising targets for pharmacological intervention because of their connection to a number of human diseases, including prostate, colon and breast cancer (1, 2), pediatric acute lymphoblastic leukemia (3), and familial cylindromatosis (4). The advantage of inhibiting USPs lies in the potential specificity of therapeutic intervention that can lead to better efficacy and reduce nonspecific side effects. In a collaboration between the University of Delaware and the NIH Chemical Genomics Center, a high-throughput screen assay was developed to screen for USP1/UAF1 inhibitors. This miniaturized assay has a fluorescent read-out and is used to screen the NIH Molecular Libraries Small Molecule Repository (MLSMR) in order to identify a small molecule that inhibits USP1. Follow-up assays have also been developed to further test the hits from the primary screen. This assay validates the hits identified from the primary screen using a USP7 diubiquiting gel assay. NIH Chemical Genomics Center [NCGC] NIH Molecular Libraries Probe Centers Network [MLPCN] MLPCN Grant: DA030552-01 Assay Submitter (PI): Zhihao Zhuang, University of Delaware 1. Priolo, C., et al. (2006) The isopeptidase USP2a protects human prostate cancer from apoptosis. Cancer Res 66, 8625-8632 2. Popov, N., et al. (2007) The ubiquitin-specific protease USP28 is required for MYC stability. Nat Cell Biol 9, 765-774 3. […]
The inhibition assay contains 5 nM USP7, 2 microM K63 linked diubiquitin, and inhibitors at varied concentrations (0.08 microM - 114 microM). […] The intensity of the individual diubiquitin and monoubiquitin band was quantified using Quantity One 4.3.1 (Biorad, Hercules, CA). The percentage of the conversion was determined and used to calculate the reaction rate. […]

| SMILES | Potency |
| --- | --- |
| Cc1cccc(CNc2ccnc(-c3ccccc3C(F)(F)F)n2)c1 | 20.9 µM (active) |
| Cc1ccccc1-c1nc(NCc2cccs2)c2ccccc2n1 | 19.4 µM (active) |
| FC(F)(F)c1ccccc1-c1nc(NCc2cccs2)c2ccccc2n1 | 37.8 µM (active) |
